Measurements: PubChem BioAssay (NCATS)
Results filed as inconclusive are left out. Where a call stands in place of a potency, no number is given. Unmarked numbers belong to inactive results. The source made the active and inactive calls. Calls come from the whole dose curve; as a rule, active = well fitted curve in the direction sought with a large enough effect; inconclusive = small, poorly fitted or top-dose-only effect, or another doubt; inactive = no such curve, though single readings can be large; an effect the other way counts as inactive or inconclusive.

How the values were obtained:
[1] = P-glycoprotein substrates identified in KB-3-1 adenocarcinoma cell line, qHTS therapeutic library screen (AID 1346986); note: nearly all actives have a fitted effect of over 60% in size
In short: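 KB-3-1 parental and colchicine-selected P-gp-overexpressing KB-8-5-11 cells (colchicine omitted during assay), 500 cells/well, dosed in dose-response for 72 h at 37 °C; CellTiter-Glo luminescence. Cytotoxic: curve class -1.1 to -2.4, max response >50%, AC50 < 10 uM.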

[2] = P-glycoprotein substrates identified in KB-8-5-11 adenocarcinoma cell line, qHTS therapeutic library screen (AID 1346987); note: nearly all actives have a fitted effect of over 65% in size; for activity change, negative = cytotoxicity: series mostly up to about 44 µM
In short: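 Steps: plate 500 KB-8-5-11 cells/well in DMEM + 10% FCS (colchicine removed); pin compounds in dose-response; incubate 72 h, 37 degree C, 5% CO2; add CellTiter-Glo, 5 min; read luminescence.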

## O=C(N[C@@H]1CC[C@@H](c2cccc(F)c2F)CN(CC(F)(F)F)C1=O)N1CCC(n2c(=O)[nH]c3ncccc32)CC1
[1]
  Potency: inactive
[2]
  Potency: inactive

## CC1(C)CC[C@]2(C(=O)O[C@@H]3O[C@H](CO)[C@@H](O)[C@H](O)[C@H]3O)CC[C@]3(C)C(=CCC4[C@@]5(C)C[C@@H](O)[C@H](O)[C@@](C)(CO)C5[C@H](O)C[C@]43C)C2[C@@H]1O (stereo not given in full)
[1]
  Potency: inactive
[2]
  Potency: inactive

## CC(C)=CCC[C@](C)(O[C@@H]1O[C@H](CO[C@@H]2O[C@@H](CO)[C@H](O)[C@H]2O)[C@@H](O)[C@H](O)[C@H]1O)[C@H]1CC[C@]2(C)[C@@H]1[C@H](O)C[C@@H]1[C@@]3(C)CC[C@H](O[C@@H]4O[C@H](CO)[C@@H](O)[C@H](O)[C@H]4O[C@@H]4O[C@H](CO)[C@@H](O)[C@H](O)[C@H]4O)C(C)(C)[C@@H]3CC[C@]12C
[1]
  Potency: inactive
[2]
  Potency: inactive

## CC(C)=CCC/C(C)=C/CO[C@@H]1O[C@H](CO[C@@H]2OC[C@](O)(CO)[C@H]2O)[C@@H](O)[C@H](O)[C@H]1O
[1]
  Potency: inactive
[2]
  Potency: inactive

## CC(=O)OC1C(CO)OC(O[C@H]2[C@H](OC(=O)[C@]34CCC(C)(C)C[C@H]3C3=CCC5[C@@]6(C)CC[C@H](O[C@@H]7O[C@H](C(=O)O)[C@@H](O)[C@H](O[C@@H]8OC[C@@H](O)[C@H](O)[C@H]8O)[C@H]7O[C@@H]7O[C@H](CO)[C@H](O)[C@H](O)[C@H]7O)[C@@](C)(C=O)C6CC[C@@]5(C)[C@]3(C)C[C@H]4O)O[C@H](C)[C@H](OC3OC(C)C(OC4OCC(O)C(O)C4O)C(O)C3O)[C@@H]2O)C(O)C1O (stereo not given in full)
[1]
  outcome: inactive [at 9.29 µM]
[2]
  activity change, negative = cytotoxicity: 1.85% [at 9.29 µM]

## CC1=CC(=O)[C@]2(O[C@@H]3O[C@@H](C)[C@H](O)[C@@H](O)[C@H]3O)C=CO[C@@H](O[C@@H]3O[C@H](CO)[C@@H](O)[C@H](O)[C@H]3O)[C@H]12
[1]
  Potency: inactive
[2]
  Potency: inactive

## CSC(=O)OCC1=C[C@@H]2OC(=O)C3=CO[C@@H](O[C@@H]4O[C@H](CO)[C@@H](O)[C@H](O)[C@H]4O)[C@H]1[C@@H]32
[1]
  Potency: inactive
[2]
  Potency: inactive

## CC1OC(OC2C(OC3C(O[C@H]4CC[C@@]5(C)C(CC[C@]6(C)C5C(=O)CC5=C7CC(C)(C)CC(O)[C@]7(C)CC[C@]56C)C4(C)C)OC(C(=O)O)C(O)C3O)OCC(O)C2O)C(O)C(O)C1O (stereo not given in full)
[1]
  outcome: inactive [at 9.29 µM]
[2]
  outcome: inactive [at 9.29 µM]

## COC(=O)[C@H](Cc1ccc([N+](=O)[O-])cc1)NC(=O)c1cccc2ccccc12
[1]
  Potency: inactive
[2]
  Potency: inactive

## COC(=O)C1=CO[C@@H](O[C@@H]2O[C@H](CO)[C@@H](O)[C@H](O)[C@H]2O)[C@H]2[C@@H]1[C@H](O)C[C@]2(C)O
[1]
  Potency: inactive
[2]
  Potency: inactive

## CC(=O)O[C@@H]1[C@H](O[C@@H]2O[C@H](CO)[C@@H](O)[C@H](O)[C@H]2O)[C@@H](O[C@@H]2O[C@@H](C)[C@H](O)[C@@H](O[C@@H]3O[C@H](CO)[C@@H](O)[C@H](O)[C@H]3O)[C@H]2O)[C@H](OC(=O)[C@]23CCC(C)(C)C[C@H]2C2=CCC4[C@@]5(C)C[C@H](O)[C@H](O[C@@H]6O[C@H](C(=O)O)[C@@H](O)[C@H](O)[C@H]6O)[C@@](C)(C(=O)O)C5CC[C@@]4(C)[C@]2(C)CC3)O[C@@H]1C (stereo not given in full)
[1]
  outcome: inactive [at 9.29 µM]
[2]
  activity change, negative = cytotoxicity: 8.71% [at 9.29 µM]

## CC(C)CC(=O)O[C@@H]1O[C@H](CO)[C@@H](O[C@H]2O[C@H](C)[C@@H](N[C@H]3C=C(CO)[C@@H](O[C@H]4O[C@H](CO)[C@@H](O[C@H]5O[C@H](CO)[C@@H](O[C@H]6O[C@H](CO)[C@@H](O)[C@H](O)[C@H]6O)[C@H](O)[C@H]5O)[C@H](O)[C@H]4O)[C@H](O)[C@H]3O)[C@H](O)[C@H]2O)[C@H](O)[C@H]1O
[1]
  outcome: inactive [at 9.29 µM]
[2]
  activity change, negative = cytotoxicity: 8.1% [at 9.29 µM]

## O=C(/C=C/c1ccc(O)c(O)c1)O[C@H]1[C@@H]2C=CO[C@@H](O[C@@H]3O[C@H](CO)[C@@H](O)[C@H](O)[C@H]3O)[C@@H]2[C@@]2(CO)O[C@@H]12
[1]
  Potency: inactive
[2]
  Potency: inactive

## COC(=O)[C@H](Cc1cccc(C(=N)N)c1)[C@@H](C)NC(=O)c1ccc(-c2cc[n+]([O-])cc2)cc1
[1]
  Potency: inactive
[2]
  Potency: inactive

## COC(=O)C1=CO[C@@H](O[C@@H]2O[C@H](CO)[C@@H](O)[C@H](O)[C@H]2O)/C(=C\CO)[C@@H]1CC(=O)OCCc1ccc(O)cc1
[1]
  Potency: inactive
[2]
  Potency: inactive

## O=C(O)CCc1cc2ccoc2cc1O[C@@H]1O[C@H](CO)[C@@H](O)[C@H](O)[C@H]1O
[1]
  Potency: inactive
[2]
  Potency: inactive

## CC1CC(=O)[C@]2(O)C(C(=O)OCCc3ccc(O)cc3)=CO[C@@H](O[C@@H]3O[C@H](CO)[C@@H](O)[C@H](O)[C@H]3O)[C@H]12 (stereo not given in full)
[1]
  Potency: inactive
[2]
  Potency: inactive

## C=C1CCC2[C@](C)(CCC[C@]2(C)C(=O)O)[C@H]1CC/C(C)=C/C(=O)OC (stereo not given in full)
[1]
  Potency: inactive
[2]
  Potency: inactive

## C=C1CC23CC1CCC2C12OC(=O)C(C)(C(O)C(O)C1O)C2C3C(=O)O (stereo not given)
[1]
  Potency: inactive
[2]
  Potency: inactive

## Cc1ccc(C)c(S(=O)(=O)n2cnc3ccccc32)c1
[1]
  Potency: inactive
[2]
  Potency: inactive

## OC[C@H]1O[C@@H](OCc2ccccc2)[C@H](O[C@@H]2OC[C@@H](O)[C@H](O)[C@H]2O)[C@@H](O)[C@@H]1O
[1]
  Potency: inactive
[2]
  Potency: inactive

## CC(=O)NC(Cc1c[nH]c2ccccc(=O)c12)C(=O)O (stereo not given)
[1]
  Potency: inactive
[2]
  Potency: inactive

## CC(=O)OC12CC(C)C(O)C1/C=C(/COC1OC(CO)C(O)C(O)C1O)CCC1C(/C=C(\C)C2=O)C1(C)C (stereo not given)
[1]
  Potency: inactive
[2]
  Potency: inactive

## CSCC1OC(n2cnc3c(N)ncnc32)C(O)C1O (stereo not given)
[1]
  Potency: inactive
[2]
  Potency: inactive

## C=C1CC[C@H]2[C@@](C)(CCC(OC3OC(CO)C(O)C(O)C3O)[C@@]2(C)CO)C1C(=O)CC1=CCOC1=O (stereo not given in full)
[1]
  Potency: inactive
[2]
  Potency: inactive
